# Compounds with a hit are over-represented: about 9.9% of the library has one in this group of screens.
# Tau fluor cs: Counterscreen qHTS for Inhibitors of Tau Fibril Formation, Fluorescence Polarization. tau K18 P301L Alexa594 fluorescence, heparin fibrillization. Potency, µM (series often up to 57.7 µM), for the others: at the highest dose activity change, negative = decrease. 0.93% of 280,000 active; active = well fitted curve in the direction sought with a large enough effect; inconclusive = small, poorly fitted or top-dose-only effect, or another doubt; inactive = no such curve, though single readings can be large; an effect the other way counts as inactive or inconclusive; note: nearly all actives have a fitted effect of over 55% in size
#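 Human K18 P301L tau (15 uM unlabeled plus 0.24 uM Alexa 594-labeled, final) in 100 mM sodium acetate pH 7 was mixed with compound and 20 uM heparin and incubated 6 hr at 37 C.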
# ALDH1A1 inh: qHTS Assay for Inhibitors of Aldehyde Dehydrogenase 1 (ALDH1A1). Aldehyde dehydrogenase 1A1 (Homo sapiens), P00352. Purified ALDH1A1, NADH fluorescence, propionaldehyde substrate. Potency, µM (highest dose often 75.3 µM), for inactives: top-dose activity, negative = inhibition, usual class: inhibitors. 7.3% of 220,000 active;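 note: plate controls were no enzyme wells and a reference inhibitor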
# HPGD block: qHTS Assay for Inhibitors of HPGD (15-Hydroxyprostaglandin Dehydrogenase). Potency, µM, for inactives: at the highest dose activity change, negative = inhibition, hits mostly inhibitors. purified HPGD, NADH fluorescence kinetic, PGE2 substrate. 4.3% of 150,000 active
#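 NADH formation kinetics: reaction with 30 uM PGE2 and 1 mM NAD+ (final), 20 nM enzyme, Tris-HCl pH 8 with Tween 20, after 15 min compound preincubation at room temperature. Fluorescence change, last versus first of five reads.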
# Tau ThT inhib: qHTS for Inhibitors of Tau Fibril Formation, Thioflavin T Binding | Microtubule-associated protein tau (Homo sapiens), P10636 | recombinant tau K18 P301L (four-repeat tau fragment), heparin-induced fibrillization, ThT fluorescence | Potency, µM (top dose mostly 57.4 µM), for the others: top-dose activity, negative = inhibition, usual class: inhibitors | 2.1% of 270,000 active | AID 1460, 2008; active = well fitted curve in the direction sought with a large enough effect; inconclusive = small, poorly fitted or top-dose-only effect, or another doubt; inactive = no such curve, though single readings can be large; an effect the other way counts as inactive or inconclusive; note: nearly all actives have a fitted effect of over 55% in size
# Target sequence (P10636 561-689 P618L limits assumed): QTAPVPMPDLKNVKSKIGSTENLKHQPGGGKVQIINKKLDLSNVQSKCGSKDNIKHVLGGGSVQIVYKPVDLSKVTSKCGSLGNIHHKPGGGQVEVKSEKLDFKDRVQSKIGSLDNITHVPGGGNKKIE
#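 In this qHTS, human K18 P301L tau is incubated with compound and heparin for 6 hr at 37 C, and Thioflavin T fluorescence then reports fibril load.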
# Tau FP inhib: qHTS for Inhibitors of Tau Fibril Formation, Fluorescence Polarization; 0.39% of 280,000 active; K18 P301L tau heparin fibrillization, Alexa594 FP, 6 h; AID 1468, 2008; Potency, µM (series often up to 57.7 µM), for the others: top-dose activity, negative = inhibition, usual class: inhibitors; Microtubule-associated protein tau (Homo sapiens), P10636; active = well fitted curve in the direction sought with a large enough effect; inconclusive = small, poorly fitted or top-dose-only effect, or another doubt; inactive = no such curve, though single readings can be large; an effect the other way counts as inactive or inconclusive; note: nearly all actives have a fitted effect of over 55% in size
#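 Human K18 P301L fragment (15 uM unlabeled plus 0.24 uM Alexa 594-labeled) in 100 mM sodium acetate pH 7 with compound, aggregation induced by 20 uM heparin for 6 hr at 37 C. ThT (30 uM) added for 1 hr, then Alexa 594 FP read.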
# JMJD2E inh: qHTS Assay for Inhibitors of Human Jumonji Domain Containing 2E (JMJD2E) | Lysine-specific demethylase 4E (Homo sapiens), B2RXH2 | JMJD2E catalytic domain, FDH-coupled NADH fluorescence (FDH is formaldehyde dehydrogenase) | Potency, µM (titrated, usually from 57.1 µM), without a hit: top-dose activity change, negative = inhibition, actives largely listed as inhibitors | 1.6% of 230,000 active | AID 2147, 2009;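 note: 0% = wells with enzyme and -100% = buffer wells without enzyme; nearly all actives have a fitted effect of over 50% in size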
# Target sequence (B2RXH2 1-337 limits assumed): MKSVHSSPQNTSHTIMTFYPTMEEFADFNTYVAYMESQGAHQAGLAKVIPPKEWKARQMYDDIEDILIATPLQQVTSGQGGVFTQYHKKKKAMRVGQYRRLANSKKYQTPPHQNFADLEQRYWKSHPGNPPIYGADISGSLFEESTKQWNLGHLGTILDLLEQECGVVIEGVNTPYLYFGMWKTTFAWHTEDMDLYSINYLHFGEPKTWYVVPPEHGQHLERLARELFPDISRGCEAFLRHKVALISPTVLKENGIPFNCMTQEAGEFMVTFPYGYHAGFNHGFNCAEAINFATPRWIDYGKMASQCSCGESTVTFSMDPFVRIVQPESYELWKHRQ
# * = called active by the depositor; ? = inconclusive; . = no result given; [ ] = dose if it differs, or a comment. Unless noted, calls come from the whole dose curve; as a rule, active = well fitted inhibition curve with a large enough effect (not every such curve was filed as active); inconclusive = small, poorly fitted or top-dose-only effect, or another doubt; inactive = no such curve, though single readings can be large or run the other way. Unless noted, % is set by controls: 0 for no effect and ±100 for the full control effect; potency is the fitted concentration of half-maximal effect.
SMILES,Tau fluor cs,ALDH1A1 inh,HPGD block,Tau ThT inhib,Tau FP inhib,JMJD2E inh
CNC(=O)[C@H](C)[C@@H]1C[C@@]1(C)[C@@H](NC(=O)OCc1ccccc1)c1ccccc1,-7%,-9%,3%,-6%,1%,2%
O=C(Nc1ccc(F)cc1)C1C(c2ccccc2)C1(Cl)Cl (stereo not given),-19%,8%,-9%,1%,-3%,-2%
Cc1ccccc1NC(=S)Nc1cccc2cnccc12,-14%,?,.,?,-16%,-15%
O=C(CCCCCCCC(=O)c1ccccc1)c1ccccc1,-15%,3%,.,?,3%,-13%
Cc1ccc(-n2nc(C)c3c2OC(N)=C(C#N)C3c2ccc(C)o2)cc1 (stereo not given),?,1.6µM*,-25%,5µM*,?,25µM*
CC(C)CCN(C(=S)NC(=O)C1CCCCC1)c1c(N)n(Cc2ccccc2)c(=O)[nH]c1=O,6%,25µM*,.,0%,2%,3%
CC(=O)[C@@H](C)CCO[C@@]1(C)OCC[C@@H]1C,.,9%[13.5 µM],-1%,.,.,.
Cc1ccc(C2c3c(oc4cc(C)c(C)cc4c3=O)C(=O)N2CCCN2CCOCC2)cc1 (stereo not given),1%,11µM*,-6%,-14%,-5%,-20%
COc1ccc(C2C=C(C34CC5CC(CC(C5)C3)C4)NC(=S)N2)cc1OC (stereo not given),-17%,7.9µM*,-8%,?,-10%,-9%
Cc1[nH][nH]c(=O)c1C(c1c(C)[nH][nH]c1=O)c1cn(Cc2ccc(F)cc2)c2ccccc12,-25%,1.4µM*,-6%,8.9µM*,?,?
Cc1ccc(NS(=O)(=O)c2cc(NC(=O)c3ccc4c(c3)NC(=O)CS4)ccc2C)c(C)c1,?,14µM*,.,11%,?,?
CCOC(=O)Cc1csc(SCC(=O)NC2CCCC(C)C2C)n1 (stereo not given),0%,?,25µM*,4%,-1%,5%
CCCCC(=Nc1ccc(N)cc1)C1=C(O)C(C(=O)OC)C(C)(C)CC1=O (stereo not given),7.9µM*[quencher],?,-4%,10µM*,25µM*,?
CCn1c(O)c(/C=N/N=C/c2ccc(OC)cc2)c2cc(C3=NNC(=O)CC3)ccc21,-3%,.,.,.,0%,?
Cc1ccccc1-c1n[nH]c(=S)n1/N=C/c1c(C)nn(-c2ccccc2)c1C,-6%,-4%,3.5µM*,-10%,-4%,-5%
Nc1c[n+](N2CCOCC2)no1,-21%,-10%,-20%,7.1µM*,?,2%
CN1CCN(S(=O)(=O)c2ccc(NC(=S)NC(=O)C(C)(C)C)cc2)CC1,-18%,32µM*,.,-7%,-15%,4%
Cc1ccc(Cn2cc(S(=O)(=O)c3cccc(Cl)c3)c(=O)c3cc(F)c(N4CCCCC4)cc32)cc1,3%,.,.,4%,-2%,.
NC(=O)c1ccc(N2CCN(c3ccccc3F)CC2)c([N+](=O)[O-])c1,-29%,2%,.,16µM*,?,8%
O=C(Nc1ccc(Cl)c(Cl)c1)OCCNC(=O)c1ccncc1,-2%,10%,.,-6%,1%,5%
Cc1cc(CN(C)C(=O)c2cc(COc3ccc(F)cc3Cl)on2)n[nH]1,-9%,-10%,.,-5%,3%,5%
Cc1ccc(NC(N)=S)cc1,6%,-3%,-7%,2%,1%,-1%
CC(C)(C)C1=Nn2c(nnc2-c2n[nH]c3c2CCC3)SC1,5%,?,16µM*,0%,-3%,-29%
CC1CCN(S(=O)(=O)c2ccc3nc(Nc4ccc(C#N)cc4)ccc3c2)CC1,?,.,.,?,14µM*,.
COC(=O)Cc1c[nH]c2cccc(OCC(O)CN(Cc3ccc([N+](=O)[O-])cc3)C(C)(C)C)c12 (stereo not given),?,25µM*,-21%,-3%,?,-24%
SMILES,Tau fluor cs,ALDH1A1 inh,HPGD block,Tau ThT inhib,Tau FP inhib,JMJD2E inh
Cc1ccc(-c2nnc3n2CCCCC3)cc1,4%,-10%,5µM*,5%,1%,1%
O=[N+]([O-])c1ccc(-c2nc(-c3cccs3)c(-c3cccs3)[nH]2)cc1,7.9µM*[quencher],1%,-22%,5.6µM*,?,-19%
Cn1cc(/C=C2\SC(=O)N(c3ccccc3)C2=O)c2ccccc21,-17%,16%,-8%,-5%,-5%,-8%
COC(CNC(=O)c1ccc2c(c1)nc(C)n2-c1ccc(F)c(F)c1)OC,3%,-5%,11µM*,1%,2%,-4%
Oc1ccc(/C=N/N(Cc2ccccc2)c2ccccc2)c(O)c1O,28µM*[quencher],10µM*,.,28µM*,?,20µM*
O=C(O)c1ccc(N/N=C/c2ccc(-c3ccccc3)cc2)cc1,16µM*[quencher],3%,.,8.9µM*,11%,?
Cc1ccc(-c2csc(N/N=C/c3ccco3)n2)cc1,?,-8%,-9%,14µM*,2%,-5%
Cc1occc1C(=O)Nc1cccc(C(=O)NCc2ccccc2)c1,-11%,?,22µM*,7%,-3%,11%
CCOC(=O)COc1cc(=O)n(CC)c2ccccc12,-2%,-4%,-4%,-1%,2%,10%
CCOC(=O)c1c(NC(=O)CN2C(=O)NC(C)(c3ccccc3)C2=O)sc(C)c1C (stereo not given),-8%,-3%,-13%,-15%,4%,-3%
CCOC(=O)N1CCN(C(=O)COc2cc(C)c(Cl)c(C)c2)CC1,-13%,5%,.,-11%,-3%,-7%
COc1cc(NC(=S)N2CCC(C(N)=O)CC2)c(OC)cc1Cl,2%,-4%,.,-3%,-1%,-4%
COc1ccc(CN(Cc2ccco2)c2cnc(S(C)(=O)=O)nc2C(=O)Nc2ccc(C)c(Cl)c2)cc1,-9%,.,.,-3%,-20%,.
CC1(C)COCN1COC1CCCCC1,.,4%[13.5 µM],-6%,.,.,.

# From PubChem BioAssay
